Compound activity from PubChem.
KAT2A inh = inhibitors of human GCN5L2 histone acetyltransferase; AID 504327; Potency, µM (series often up to 58.9 µM), for inactives: top-dose activity change, negative = inhibition, most hits filed as inhibitors; GCN5L2 HAT assay, ThioGlo1 CoA-SH fluorescence; Q92830; actives 0.21% (n = 390,000); further: on the % scale 0 is the no-effect control and ±100 the full control effect
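Titration-based screen in which CoA formation is detected via maleimide probe ThioGlo1 (50uM) turning fluorescent on thiol reaction; substrates H3(1-25) 75uM and acetyl-CoA 70uM, GCN5L2 20nM, 20 min incubation at room temperature.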
GLS inh = inhibitors of human glutaminase (GLS); Potency, µM (series often up to 45.5 µM), inactives show top-dose activity change, negative = inhibition, actives largely listed as inhibitors; actives 0.21% (n = 410,000); O94925; AID 624170; GLS enzymatic activity, qHTS titration; further: on the % scale 0 is the no-effect control and ±100 the full control effect
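Compounds were pin-transferred onto hKGA, after which L-glutamine (1 mM solution) and a detection mix of glutamate oxidase, HRP and Amplex Red were added. Initial and 30 min RT fluorescence reads were collected.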
POLI inh = inhibitors of human DNA polymerase iota. Pol iota fluorescent replication assay, 10 min. Potency, µM (doses to about 115 µM), inactives show at the top dose activity, negative = inhibition, hits mostly inhibitors. Q9UNA4. actives 1% (n = 390,000)
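Pol iota at 10 nM preincubated 15 min with compounds at room temperature; reaction started with fluorescent substrate, 50 nM final. Fluorescence read kinetically at 0 and 10 min; buffer-only wells as negative control.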
Pol eta inh-1 = DNA polymerase eta (human) inhibition. recombinant Pol eta, fluorescent DNA replication assay. Q9Y253. Potency, µM (doses to about 114 µM), without a hit: top-dose activity change, negative = inhibition, hits mostly inhibitors. actives 1.2% (n = 390,000); further: on the % scale 0 is the no-effect control and ±100 the full control effect
Target sequence (Q9Y253 whole entry, looked up): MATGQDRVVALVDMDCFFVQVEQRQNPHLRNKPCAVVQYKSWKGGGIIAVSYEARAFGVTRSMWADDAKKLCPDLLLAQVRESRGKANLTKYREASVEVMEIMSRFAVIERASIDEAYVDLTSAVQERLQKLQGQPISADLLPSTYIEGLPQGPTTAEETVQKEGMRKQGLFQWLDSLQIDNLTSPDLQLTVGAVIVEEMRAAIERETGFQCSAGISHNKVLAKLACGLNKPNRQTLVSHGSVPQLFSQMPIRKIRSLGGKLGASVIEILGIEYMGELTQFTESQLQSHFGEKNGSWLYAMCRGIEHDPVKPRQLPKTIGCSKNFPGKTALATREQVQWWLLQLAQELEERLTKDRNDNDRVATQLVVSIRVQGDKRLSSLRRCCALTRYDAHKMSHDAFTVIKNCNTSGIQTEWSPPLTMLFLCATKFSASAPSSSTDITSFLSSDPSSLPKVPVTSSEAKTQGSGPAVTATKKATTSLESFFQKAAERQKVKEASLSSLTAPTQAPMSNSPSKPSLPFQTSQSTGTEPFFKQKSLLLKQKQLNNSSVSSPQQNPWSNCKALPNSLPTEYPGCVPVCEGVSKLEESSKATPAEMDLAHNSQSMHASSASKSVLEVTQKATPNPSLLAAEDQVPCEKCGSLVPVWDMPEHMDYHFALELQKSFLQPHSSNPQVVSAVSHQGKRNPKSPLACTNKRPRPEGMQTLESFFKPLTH
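Fluorescent replication assay: 50 nM final substrate added after a 15 min room-temperature compound preincubation with 10 nM enzyme. Signal taken at 0 min and again at 10 min.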
POLB inh = blocks human DNA polymerase beta activity; actives 1.3% (n = 340,000); AID 485314; P06746; Potency, µM (highest dose often 114 µM), for the others: top-dose activity change, negative = inhibition, usual class: inhibitors; Pol beta primer extension/strand displacement, fluorescence kinetic; further: on the % scale 0 is the no-effect control and ±100 the full control effect
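Enzyme-only controls used 10 nM Pol beta; buffer lacking enzyme served as negative control. Compound preincubated 15 min, then 50 nM substrate added; 0 and 10 min reads at room temperature.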
Pol kappa inh-1 = DNA polymerase kappa (human) inhibition; actives 0.53% (n = 400,000); Q9UBT6; purified Pol kappa, fluorescent DNA synthesis assay, 10 min; Potency, µM (highest dose often 107 µM), inactives show at the top dose activity, negative = inhibition, actives largely listed as inhibitors; AID 588579; further: on the % scale 0 is the no-effect control and ±100 the full control effect
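Here, compound and 10 nM enzyme are combined for 15 min at room temperature; adding 50 nM substrate (final) starts DNA synthesis, tracked by fluorescence at 0 and 10 min against buffer-only wells.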
PGK validate = validation of Trypanosoma brucei phosphoglycerate kinase inhibitors; shares compounds with Pol kappa inh-1; TbPGK coupled GAPDH assay, Kinase-Glo luminescence; Potency, µM (top dose mostly 57.5 µM), for inactives: at the top dose activity change, negative = inhibition, usual class: inhibitors; actives 79% (n = 500); AID 686980; further: on the % scale 0 is the no-effect control and ±100 the full control effect; nearly all actives have a fitted effect of over 65% in size
Pol iota confirm = Confirm cherry-picked inhibitors of human polymerase iota. shares compounds with Pol kappa inh-1. Pol iota primer extension, TAMRA/BHQ fluorescence. Potency, µM, hits mostly inhibitors. actives 77% (n = 1,500). AID 720496
Pol kappa inh-2 = Pol kappa (human) inhibition, cherry-pick confirmation. Potency, µM, usual class: inhibitors. AID 720501. shares compounds with Pol eta inh-1. purified Pol-kappa, fluorescent strand-displacement substrate. actives 76% (n = 920)
Pol eta inh-2 = Pol eta (human) inhibition, cherry-pick confirmation; actives 64% (n = 2,600); AID 720502; shares compounds with Pol eta inh-1; Potency, µM, hits mostly inhibitors; Pol eta primer extension, TAMRA/BHQ fluorescence, 10 min
Numbers without * were called inactive; i = inactive; u = inconclusive; x = no result shown; [ ] = remark or other dose. Only some compounds are listed: those with a hit (about 2.4% of all), similar ones and a draw of the others. The call rests on the fitted dose curve; in most records, active means well fitted curve in the direction sought with a large enough effect; inconclusive means small, poorly fitted or top-dose-only effect, or another doubt; inactive means no such curve, though single readings can be large; an effect the other way counts as inactive or inconclusive. Potency means the concentration at half of the fitted maximal effect.

SMILES | KAT2A inh | GLS inh | POLI inh | Pol eta inh-1 | POLB inh | Pol kappa inh-1 | Pol iota confirm | Pol eta inh-2 | others
Cc1cccc(-n2nc3c(c2NC(=O)c2ccco2)CS(=O)C3)c1C (stereo not given) | -17% | -3% | 81% | -17% | 0% | 4% | x | x
O=C1NC(=O)/C(=C/c2ccc(-c3cccc([N+](=O)[O-])c3)o2)S1 | -14% | 195% | u | 22µM* | 1% | -2% | x | u | PGK validate=18µM*
CNC(=O)c1c(NC(=O)c2nc(SCc3ccc(C)cc3)ncc2Cl)sc2c1CCCC2 | 2% | 16% | 8% | -11% | 34% | -17% | x | x
NS(=O)(=O)c1ccc(NC(=O)C2Cc3ccccc3CN2C(=O)c2ccco2)cc1 (stereo not given) | -21% | 21% | 20µM* | 20µM* | 28µM* | 79µM* | u | 67*
O=C(O)C(C(=O)/C=C/c1ccco1)=C1SCCS1 | -11% | u | 4µM* | 8.9µM* | 25µM* | 45µM* | 53* | 48*
O=C(O)CCCNc1cc(N2CCN(C(=O)c3ccco3)CC2)c2noc3c2c1C(=O)c1ccccc1-3 | -8% | u | 32µM* | 10µM* | 16µM* | 32µM* | 27* | 9.5* | Pol kappa inh-2=u
CCCCCCNC(=O)c1cc(-c2ccco2)nc2ccccc12 | u | u | u | 13µM* | 7.9µM* | 50µM* | 27* | 30*
COc1ccc(S(=O)(=O)Nc2c3ccccc3nc(=O)n2-c2ccccc2)cc1 | -3% | -2% | 2% | 6% | 12% | -14% | x | x
Cc1cccc(C)c1NC(=O)CN1C(=O)S/C(=C\c2cccn2-c2cccc(C(=O)O)c2)C1=O | -12% | -11% | u | 22µM* | -109% | -27% | 38* | 76*
COc1cccc(C(=O)Nc2ccccc2)c1 | -2% | -1% | 20% | -10% | 22% | -6% | x | x
COc1cc(/C=C(\C#N)c2nc3ccc(C)cc3[nH]2)ccc1OCc1ccc(C)cc1 | -15% | -5% | u | u | u | u | x | x | Pol kappa inh-2=u
CC(C)(C)n1ncc2c(=O)n(Cc3ccccc3F)cnc21 | x | x | 14% | x | x | 9% | x | x
Cc1nn(C(C)C(=O)NC2C(=O)N3C(C(=O)O)=C(CSc4nnnn4C)CSC23)cc1Cl (stereo not given) | -3% | -5% | 16µM* | 20µM* | 25µM* | u | x | u | PGK validate=-25%
O=C1/C(=C/c2cccs2)Cc2ccccc21 | -1% | 2% | 18% | -14% | 30%[57.1 µM] | -9% | x | x
CCc1ccc(CNC(=O)c2c3c(nc4ccccc24)C(=O)N(C2CCCCC2)C3)cc1 | 5% | 2% | 13% | -13% | 7% | 0% | x | x
O=c1cc(-c2ccc(O)c(O)c2)oc2c1ccc1ccccc12 | -10% | 29% | 10µM* | 3.2µM* | x | 35µM* | 27* | 4.8* | Pol kappa inh-2=21*
CCOc1ccc(NC(=O)CCS(=O)(=O)c2ccc(Br)cc2)cc1 | u | u | -13% | 18µM* | 28µM* | 8% | x | 76* | PGK validate=u
CC1=NOC(=O)/C1=C\c1ccc(-c2ccc(Cl)cc2Cl)o1 | -17% | -2% | 25µM* | 14µM* | 40µM* | -6% | u | u
Cc1ccc(C)n1/N=C1/NC(=O)CS1 | 2% | 10µM* | 2.5µM* | 2.2µM* | 18µM* | 10µM* | 42* | 30* | PGK validate=u
CN(CC(=O)Nc1c(Cl)cccc1Cl)C(=O)c1cccc(S(=O)(=O)NCc2ccccc2)c1 | -1% | -7% | 3% | -22% | x | -7% | x | x
Cc1cccc(-c2nc3c4ccccc4n(Cc4cccc(Cl)c4)c(=O)n3n2)c1 | -7% | 4% | 6% | -15% | -18% | -6%[60.1 µM] | x | x
CCCSC1=N/C(=C\C=C\c2ccco2)C(=O)S1 | -23% | -6% | 10µM* | 7.1µM* | 5.6µM* | 22µM* | u | 60*
O=C(O)c1ccc2c3c(cccc13)C(=O)N(c1ccccc1)C2=O | -17% | u | 28µM* | 18µM* | 20µM* | 89µM* | u | 24* | Pol kappa inh-2=12*
COc1cc(/C=C(/C#N)c2nc(-c3cc4ccccc4oc3=O)cs2)ccc1O | 6% | -2% | -5% | x | -3% | 1% | x | x
CCN(C(=O)COC(=O)Cc1coc2cc(C)ccc12)c1c(N)n(Cc2ccccc2)c(=O)[nH]c1=O | -3% | 8% | u | 0% | x | -27% | x | x
O=C(NCc1cccs1)c1ccc2c(=O)n3nc(Nc4ccccc4)sc3nc2c1 | 4% | -6% | -11% | u | u | -5%[60.1 µM] | u | x
O=C(O)CN1C(=O)/C(=C/c2ccc(N3CCCCC3)o2)SC1=S | -19% | 11µM* | i | 50µM* | 18µM* | 50µM* | 42* | 34* | Pol kappa inh-2=24*
O=c1c(O)c(-c2ccc(O)c(O)c2)oc2cc(O)ccc12 | x | 38% | 2.5µM* | 1.6µM* | x | 2.8µM* | 6.7* | 7.6* | Pol kappa inh-2=8.4*
Cc1ccccc1C(=O)Nc1nc2nc(C)c(C)c(=O)n2[nH]1 | -4% | -8% | -30% | 0% | 81% | 0% | x | x
